Experimental data as given in publication PMC7862700, “An all-to-all approach to the identification of sequence-specific readers for epigenetic DNA modifications on cytosine”.

Legend:
Experiment in all cases: DAPPL (digital affinity profiling via proximity ligation, sequencing); 10 mM Tris-HCl pH 7.5, 50 mM NaCl, 1 mM DTT, 4% glycerol, room temperature, 30 min; GST-TFs on glutathione beads, 16-mer random dsDNA library, 0.1% formaldehyde crosslink after washing; high values mean tight binding
FEV = target: T1, FEV (Homo sapiens, UniProt Q99581 1-238); conditions: protein: recombinant; tags: N-terminal GST; dsDNA, one strand shown
T1 sequence: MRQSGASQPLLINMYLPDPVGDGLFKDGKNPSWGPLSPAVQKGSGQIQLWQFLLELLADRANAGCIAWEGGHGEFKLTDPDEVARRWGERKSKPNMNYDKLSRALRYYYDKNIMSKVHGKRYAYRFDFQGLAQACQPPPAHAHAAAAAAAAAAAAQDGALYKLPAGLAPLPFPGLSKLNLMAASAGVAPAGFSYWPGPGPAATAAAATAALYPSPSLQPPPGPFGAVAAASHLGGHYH
Procedure, shortened: (§1)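 Binding signal is each hexamer's read frequency for a factor divided by its frequency in the tag-only sample. The factors were GST-fused human transcription factors from yeast, captured on glutathione beads, DNA-barcoded and pooled with that sample. Pools were incubated with 200 nmole of a random double-stranded 16-mer DNA library in Tris/NaCl/DTT/glycerol buffer at room temperature for 30 min, then washed, crosslinked with 0.1% formaldehyde, proximity-ligated with BsaI/T4 ligase (1 h, 37 °C), PCR-amplified and sequenced on an Illumina NextSeq500.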

ETV5 = ETV5 (Homo sapiens, UniProt P41161 1-510); conditions: protein: recombinant; tags: N-terminal GST; dsDNA, one strand shown
Procedure, shortened: as §1

HSF1 = HSF1 (Homo sapiens, UniProt Q00613 1-529); conditions: protein: recombinant; tags: N-terminal GST; chain copies: 3; dsDNA, one strand shown
Procedure, shortened: as §1

SPIC = target: T2, SPIC (Homo sapiens, UniProt Q8N5J4 1-248); conditions: protein: recombinant; tags: N-terminal GST; dsDNA, one strand shown
T2 sequence: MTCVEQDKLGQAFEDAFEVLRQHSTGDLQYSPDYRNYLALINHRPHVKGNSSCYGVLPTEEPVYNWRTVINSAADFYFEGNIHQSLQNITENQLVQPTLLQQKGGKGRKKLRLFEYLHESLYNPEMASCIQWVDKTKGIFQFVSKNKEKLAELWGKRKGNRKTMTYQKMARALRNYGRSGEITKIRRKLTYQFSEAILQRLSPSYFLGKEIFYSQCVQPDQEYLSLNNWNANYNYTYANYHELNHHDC
Procedure, shortened: as §1

ELF4 = ELF4 (Homo sapiens, UniProt Q99607 1-663); conditions: protein: recombinant; tags: N-terminal GST; dsDNA, one strand shown
Procedure, shortened: as §1

ELK4 = target: T3, ELK4 (Homo sapiens, UniProt P28324-2 1-405); conditions: protein: recombinant; tags: N-terminal GST; dsDNA, one strand shown
T3 sequence: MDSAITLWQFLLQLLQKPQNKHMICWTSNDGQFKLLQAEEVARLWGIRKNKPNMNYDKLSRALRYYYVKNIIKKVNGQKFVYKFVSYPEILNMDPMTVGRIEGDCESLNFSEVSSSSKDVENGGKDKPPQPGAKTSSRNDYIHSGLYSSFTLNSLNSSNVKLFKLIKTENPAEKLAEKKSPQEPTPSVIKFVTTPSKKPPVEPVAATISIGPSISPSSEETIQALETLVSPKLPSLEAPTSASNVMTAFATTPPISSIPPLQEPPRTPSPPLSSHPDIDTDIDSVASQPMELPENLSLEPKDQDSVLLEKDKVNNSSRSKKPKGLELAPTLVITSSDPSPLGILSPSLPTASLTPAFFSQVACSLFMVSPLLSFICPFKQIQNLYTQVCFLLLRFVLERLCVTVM
Procedure, shortened: as §1

ETV2 = target: T4, ETV2 (Homo sapiens, UniProt O00321 1-342); conditions: protein: recombinant; tags: N-terminal GST; dsDNA, one strand shown
T4 sequence: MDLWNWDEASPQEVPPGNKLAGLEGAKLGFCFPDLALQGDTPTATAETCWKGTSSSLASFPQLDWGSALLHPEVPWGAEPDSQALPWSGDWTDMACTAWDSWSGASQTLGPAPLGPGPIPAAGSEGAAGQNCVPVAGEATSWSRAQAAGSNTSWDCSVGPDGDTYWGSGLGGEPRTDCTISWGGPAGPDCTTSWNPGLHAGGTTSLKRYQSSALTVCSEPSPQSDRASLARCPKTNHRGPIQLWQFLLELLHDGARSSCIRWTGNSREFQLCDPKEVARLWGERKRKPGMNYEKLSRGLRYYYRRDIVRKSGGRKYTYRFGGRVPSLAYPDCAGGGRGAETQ
Procedure, shortened: as §1

ELF3 = target: T5, ELF3 (Homo sapiens, UniProt P78545 1-371); conditions: protein: recombinant; tags: N-terminal GST; dsDNA, one strand shown
T5 sequence: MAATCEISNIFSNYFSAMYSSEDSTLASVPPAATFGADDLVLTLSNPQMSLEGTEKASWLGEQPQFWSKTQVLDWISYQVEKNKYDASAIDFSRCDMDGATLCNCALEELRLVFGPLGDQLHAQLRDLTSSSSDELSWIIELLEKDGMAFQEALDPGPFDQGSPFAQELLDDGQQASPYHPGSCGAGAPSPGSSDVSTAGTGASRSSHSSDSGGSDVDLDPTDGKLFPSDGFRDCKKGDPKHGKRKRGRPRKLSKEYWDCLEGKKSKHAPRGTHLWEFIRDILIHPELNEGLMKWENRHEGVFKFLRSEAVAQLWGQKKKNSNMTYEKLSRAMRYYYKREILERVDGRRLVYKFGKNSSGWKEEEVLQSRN
Procedure, shortened: as §1

CRX = CRX (Homo sapiens, UniProt O43186 1-299); conditions: protein: recombinant; tags: N-terminal GST; dsDNA, one strand shown
Procedure, shortened: as §1

ETV1 = ETV1 (Homo sapiens, UniProt P50549 1-477); conditions: protein: recombinant; tags: N-terminal GST; dsDNA, one strand shown
Procedure, shortened: as §1

Chain of ETV5 (P41161 whole entry): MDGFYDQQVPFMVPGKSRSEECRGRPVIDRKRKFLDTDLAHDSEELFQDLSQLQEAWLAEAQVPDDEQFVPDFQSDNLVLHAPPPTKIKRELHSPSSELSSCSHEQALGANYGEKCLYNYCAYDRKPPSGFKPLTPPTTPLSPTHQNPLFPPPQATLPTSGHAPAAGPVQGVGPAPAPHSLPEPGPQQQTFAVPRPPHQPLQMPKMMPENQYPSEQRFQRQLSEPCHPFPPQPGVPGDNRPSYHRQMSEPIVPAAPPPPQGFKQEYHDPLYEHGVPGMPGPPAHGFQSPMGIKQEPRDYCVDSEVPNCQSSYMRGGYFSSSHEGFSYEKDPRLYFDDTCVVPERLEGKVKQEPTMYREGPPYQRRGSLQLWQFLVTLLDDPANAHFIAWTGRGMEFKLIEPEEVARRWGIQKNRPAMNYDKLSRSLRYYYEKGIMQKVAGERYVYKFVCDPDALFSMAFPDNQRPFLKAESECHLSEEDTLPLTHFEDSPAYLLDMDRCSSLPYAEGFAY
Chain of ELF4 (Q99607 whole entry): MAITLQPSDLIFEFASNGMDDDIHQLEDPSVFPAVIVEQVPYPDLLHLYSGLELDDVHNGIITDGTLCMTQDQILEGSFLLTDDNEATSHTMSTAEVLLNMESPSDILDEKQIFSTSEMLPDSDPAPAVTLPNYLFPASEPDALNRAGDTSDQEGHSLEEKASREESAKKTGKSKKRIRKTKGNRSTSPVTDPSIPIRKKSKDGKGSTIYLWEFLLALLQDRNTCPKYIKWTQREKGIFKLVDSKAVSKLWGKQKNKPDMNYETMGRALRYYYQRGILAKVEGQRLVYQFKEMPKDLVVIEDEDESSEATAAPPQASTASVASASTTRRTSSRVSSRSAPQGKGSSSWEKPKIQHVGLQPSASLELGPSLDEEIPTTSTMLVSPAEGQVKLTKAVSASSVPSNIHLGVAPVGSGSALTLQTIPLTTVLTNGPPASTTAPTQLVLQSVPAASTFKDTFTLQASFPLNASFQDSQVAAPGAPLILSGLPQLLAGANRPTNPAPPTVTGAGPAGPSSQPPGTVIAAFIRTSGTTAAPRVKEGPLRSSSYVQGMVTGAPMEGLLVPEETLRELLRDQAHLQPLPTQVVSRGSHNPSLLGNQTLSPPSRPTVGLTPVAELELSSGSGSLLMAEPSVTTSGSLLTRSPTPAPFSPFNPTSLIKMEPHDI
Chain of HSF1 (Q00613 whole entry): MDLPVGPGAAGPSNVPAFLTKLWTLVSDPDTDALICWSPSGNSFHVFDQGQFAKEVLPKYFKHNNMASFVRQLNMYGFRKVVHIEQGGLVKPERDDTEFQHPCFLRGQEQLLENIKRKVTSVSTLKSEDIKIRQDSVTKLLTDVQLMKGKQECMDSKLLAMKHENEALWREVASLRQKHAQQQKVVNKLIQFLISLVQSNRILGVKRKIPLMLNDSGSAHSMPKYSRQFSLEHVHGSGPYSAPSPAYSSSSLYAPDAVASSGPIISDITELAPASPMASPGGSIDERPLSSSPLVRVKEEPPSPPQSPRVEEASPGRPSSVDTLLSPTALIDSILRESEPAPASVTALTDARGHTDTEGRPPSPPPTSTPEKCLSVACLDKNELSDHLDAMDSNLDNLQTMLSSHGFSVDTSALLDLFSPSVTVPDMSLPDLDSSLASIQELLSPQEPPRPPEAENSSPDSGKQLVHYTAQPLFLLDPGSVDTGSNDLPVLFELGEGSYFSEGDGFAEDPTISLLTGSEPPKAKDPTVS
Chain of ETV1 (P50549 whole entry): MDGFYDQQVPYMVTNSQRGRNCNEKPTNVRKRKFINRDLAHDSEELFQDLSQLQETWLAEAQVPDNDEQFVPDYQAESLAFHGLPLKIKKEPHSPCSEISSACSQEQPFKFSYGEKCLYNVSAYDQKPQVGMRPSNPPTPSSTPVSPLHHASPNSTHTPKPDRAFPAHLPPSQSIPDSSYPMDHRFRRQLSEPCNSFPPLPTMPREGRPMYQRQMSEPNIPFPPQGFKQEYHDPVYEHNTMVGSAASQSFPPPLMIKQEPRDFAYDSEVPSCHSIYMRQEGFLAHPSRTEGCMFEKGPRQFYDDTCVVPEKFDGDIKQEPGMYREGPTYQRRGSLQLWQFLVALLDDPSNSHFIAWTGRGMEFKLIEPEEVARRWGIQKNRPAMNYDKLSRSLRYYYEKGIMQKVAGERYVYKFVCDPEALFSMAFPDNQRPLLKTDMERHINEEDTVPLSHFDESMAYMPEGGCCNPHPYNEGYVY
Chain of CRX (O43186 whole entry): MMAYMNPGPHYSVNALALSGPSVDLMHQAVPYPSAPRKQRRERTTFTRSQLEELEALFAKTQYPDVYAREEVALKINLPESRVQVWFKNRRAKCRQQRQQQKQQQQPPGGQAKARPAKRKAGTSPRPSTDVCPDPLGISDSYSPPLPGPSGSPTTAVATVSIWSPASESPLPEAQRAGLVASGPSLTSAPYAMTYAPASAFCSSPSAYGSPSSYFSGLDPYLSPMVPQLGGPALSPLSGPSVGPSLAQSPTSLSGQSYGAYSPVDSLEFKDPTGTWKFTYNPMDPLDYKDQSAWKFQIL

AGAAGC
binding signal (FEV): 1.14 fold enrichment (6-mer frequency, TF over GST control) | binding signal (ETV5): 1.12 fold enrichment (6-mer frequency, TF over GST control) | binding signal (HSF1): 1.96 fold enrichment (6-mer frequency, TF over GST control) | binding signal (SPIC): 1.28 fold enrichment (6-mer frequency, TF over GST control) | binding signal (ELF4): 1.13 fold enrichment (6-mer frequency, TF over GST control) | binding signal (ELK4): 1.07 fold enrichment (6-mer frequency, TF over GST control) | binding signal (ETV2): 1.22 fold enrichment (6-mer frequency, TF over GST control) | binding signal (ELF3): 1.09 fold enrichment (6-mer frequency, TF over GST control) | binding signal (CRX): 1.32 fold enrichment (6-mer frequency, TF over GST control) | binding signal (ETV1): 1.11 fold enrichment (6-mer frequency, TF over GST control)
